Assay outcomes deposited in PubChem by several laboratories.
Only some compounds are listed: those with a hit (about 2.8% of all), similar ones and a draw of the others.
Furin inh: human furin inhibitors, primary screen, biochemical, fluorescence intensity | 220,000 tested, 0.061% active | purified furin, fluorogenic substrate cleavage | AID 463115, 2010 | inhibition, % at 20 µM or 30 µM; in the data active means inhibition above about 25%
HSV augment: enhancers of HSV replication in host cells, fold increase, host cell viability | maximum fold increase | HSV replication augmentation in cells | 220,000 tested, 0.005% active; in the data active means maximum fold increase above about 1.5; inconclusive means no clear call, values can overlap the other calls; tested in PC3 cells
EP2 mod: EP2 receptor modulators, cAMP readout, primary screen, cell-based, HTRF cAMP, PGE2 stimulation; Prostaglandin E2 receptor EP2 subtype (Homo sapiens), P43116; EP2-expressing cells, cAMP HTRF FRET, PGE2 co-stimulation; induction, % at 25 µM; 260,000 tested, 0.83% active; AID 940, 2007;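 active means compounds whose cAMP rise, as percent of the full-agonist control response, exceeds 60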;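 further: rat C6 glioma line stably carrying human EP2 under a CMV promoter; the protocol text gives 20 µM as final concentration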
Wee1 degr inh: Wee1 degradation inhibitors, primary screen, cell-based, HeLa, Wee1K328M-luciferase, luminescence; Wee1-like protein kinase (Homo sapiens), P30291; HeLa Luc-Wee1K328M stability; 100% = proteasome inhibitor MG132 effect; reporter increase, % at 5 µM; 220,000 tested, 1.2% active; AID 1321, 2008;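 active means activation above the mean of all tested compounds plus 3 SD, set per screening run, cut at about 8.8% in these data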;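 further: cells exposed to compound for 20 h before luminescence read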
p47phox inh: p47phox/p22phox peptide binding inhibitors, primary screen, biochemical, uHTS, NADPH oxidase regulatory subunit; Neutrophil cytosol factor 1 (Homo sapiens), P14598; AID 1274, 2008; fluorescence polarization, 2 h; 220,000 tested, 0.53% active; inhibition, % at 24.7 µM;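 active means inhibition above about 30%, limit read from the data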
EP2 antag: human EP2 receptor antagonists, primary screen, TR-FRET cAMP, C6 glioma cells | C6 glioma cells expressing human EP2; cells stimulated with saturating PGE2 | inhibition, % at 25 µM | 260,000 tested, 0.52% active | AID 1422, 2008;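 active means percent inhibition above 40 after rounding to a whole number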;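 further: rat C6 glioma host cells with rolipram phosphodiesterase inhibitor present; the protocol text gives 20 µM as final concentration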
EP2 confirm: cAMP induction in EP2, EP4, beta2-AR and parental cells, confirmation, counter-screen for EP2 modulator project, cell-based, five parallel assays, C6 glioma, HEK293; shares compounds with EP2 mod; cAMP HTRF induction; plus low (about EC15) PGE2 agonist; calls only at 20 µM (by protocol); 1,300 tested, 47% active; AID 1080, 2008;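 active means cAMP induction above 50% in the main assay while under 30% in all four parallel counter assays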;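 further: rat C6 glioma cells stably expressing human EP2 receptor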
Hits are given with their value; . = inactive; ? = inconclusive; / = not tested or not shown; + = active, no number.

SMILES | Furin inh | HSV augment | EP2 mod | Wee1 degr inh | p47phox inh | EP2 antag | EP2 confirm
C(=C\c1nc2ccccc2[nH]1)/c1ccccc1 | . | . | . | . | . | . | /
COC(=O)c1c(NC(=O)CSc2nnc(-c3cccnc3)n2Cc2ccco2)sc(C)c1C | . | . | . | . | . | . | .
CC(/C=C1\SC(=S)N(c2ccc(C(=O)O)cc2)C1=O)=C\c1ccccc1 | . | . | . | . | . | . | /
Cc1sc2ncnc(Sc3ccccc3C(=O)O)c2c1C | . | . | 72.5 | . | . | . | .
O=C(CSc1ncnc2c1oc1ccccc12)Nc1ccccc1F | . | . | 75.9 | . | . | . | .
CCc1nn(CC(=O)NC2CCCCC2C)c(=O)c2cc3occc3n12 (centres undefined) | / | / | . | / | / | / | /
COc1cc(/C=C2\SC(=S)N(NS(=O)(=O)c3ccccc3)C2=O)ccc1O | . | ? | . | . | . | . | /
CCOC(=O)C1=C(N)OC2=C(C(=O)CC(C)(C)C2)C1c1ccc(C)s1 (centres undefined) | . | . | . | . | . | . | /
c1ccc(Cc2nnc(Sc3ccccc3)c3ccccc23)cc1 | . | . | 69.2 | . | . | . | .
C=C(C)Cn1c(N2CCN(c3ccc(OC)cc3)CC2)nc2c1c(=O)n(C)c(=O)n2C | . | . | . | . | . | . | /
CCOC(=O)C(C)Sc1ncc(OC)c(Sc2ccc(Cl)cc2)n1 (centres undefined) | . | . | 67.7 | . | . | . | +
COC(=O)c1c(NC(=O)CCc2ccccc2)sc2c1C(C(=O)OC)CC2 (centres undefined) | / | / | . | / | / | . | /
CCCCC[C@H](O)/C=C/[C@H]1[C@H](O)CC(=O)[C@@H]1CCCCCCC(=O)O | / | . | / | / | / | . | /
CCOc1ccc2[nH]c(C(=O)NCC(C)n3nc(C)nc3C)c(C)c2c1 (centres undefined) | / | / | . | / | / | . | /
O=C(CCC1CCCN(C(=O)Cc2cccc(F)c2)C1)N1CCN(c2ccccn2)CC1 (centres undefined) | . | . | . | . | . | . | /
CC(C)CCn1c(=O)c2ccccc2c2ccccc2c1=O | . | . | 83 | . | . | . | +
Cc1ccccc1CNC1CCCCC1 | . | . | . | . | . | . | /
Cc1cccc(-n2c(CCc3ccccc3)nnc2SCC(=O)c2ccccc2)c1 | . | . | 64.3 | . | . | . | .
COc1ccccc1Nc1nc(Nc2ccc(C(C)=O)cc2)nc(C)c1[N+](=O)[O-] | / | / | . | / | / | . | /
Cc1ccc2nc(Nc3ccc4[nH]c(=O)[nH]c4c3)c(-n3nc(C)cc3C)nc2c1 | . | . | 86 | . | . | . | .
COc1cc2oc(-c3ccc(O)cc3)cc(=O)c2c(OC)c1O | . | . | . | . | . | . | /
OCCCNc1nc(-c2ccc(Cl)cc2)nnc1-c1ccc(Br)cc1 | . | . | 77.1 | . | . | . | +
COc1ccc(C(=O)Nc2nnc(-c3ccco3)s2)cc1 | . | . | . | . | . | . | /
Nc1c(C(=O)Nc2ccccc2F)sc2nc(Cc3ccccc3)cc(C(F)(F)F)c12 | . | ? | 67.2 | . | . | . | .
O=c1nc(-c2ccccc2)cc(-c2ccccc2)[nH]1 | . | . | 65.3 | . | . | . | .
SMILES | Furin inh | HSV augment | EP2 mod | Wee1 degr inh | p47phox inh | EP2 antag | EP2 confirm
Cc1cc2ccc(C)c(C)c2nc1SCC#N | . | . | 66.1 | . | . | . | +
Cc1cc(C)c2cc(C)c(SCC(=O)NCc3ccco3)nc2c1 | . | . | 76.6 | . | . | . | +
CCC(C)(C)n1nnnc1C(c1cccc(OC)c1OC)N1CCN(c2ccccc2F)CC1 (centres undefined) | / | / | . | / | / | . | /
CCC1(C)Cc2ccccc2-c2nc3n(c(=O)c21)CCS3 (centres undefined) | . | . | 78.6 | . | . | . | +
Cn1c(N2CCCC(C(=O)NCCc3cccc(F)c3)C2)nc2ccccc21 (centres undefined) | / | / | . | / | / | . | /
COc1ccccc1C(CC(=O)c1ccccc1)CC(=O)c1ccccc1 | . | . | 67.1 | . | . | . | +
Cc1cc2c(o1)c1cnn(CC(=O)NCc3ccco3)c(=O)c1n2C | / | / | . | / | / | / | /
Cc1ccc(CN2C(=O)/C(=C\c3ccc(C(=O)NCc4cccnc4)cc3)Oc3ccccc32)cc1 | . | . | 85 | . | . | . | +
